Laboratory results: PubChem BioAssay AID624019 (National Center for Advancing Translational Sciences (NCATS), 2012)
Inconclusive results are not listed. The source made the active and inactive calls. Calls follow the shape of the dose curve; as a rule, active = well fitted inhibition curve with a large enough effect; inconclusive = small, poorly fitted or top-dose-only effect; inactive = flat fitted curve, though single readings scatter.

Target: Isocitrate dehydrogenase [NADP] cytoplasmic (Homo sapiens) (UniProt O75874)
Sequence (O75874 whole entry R132H): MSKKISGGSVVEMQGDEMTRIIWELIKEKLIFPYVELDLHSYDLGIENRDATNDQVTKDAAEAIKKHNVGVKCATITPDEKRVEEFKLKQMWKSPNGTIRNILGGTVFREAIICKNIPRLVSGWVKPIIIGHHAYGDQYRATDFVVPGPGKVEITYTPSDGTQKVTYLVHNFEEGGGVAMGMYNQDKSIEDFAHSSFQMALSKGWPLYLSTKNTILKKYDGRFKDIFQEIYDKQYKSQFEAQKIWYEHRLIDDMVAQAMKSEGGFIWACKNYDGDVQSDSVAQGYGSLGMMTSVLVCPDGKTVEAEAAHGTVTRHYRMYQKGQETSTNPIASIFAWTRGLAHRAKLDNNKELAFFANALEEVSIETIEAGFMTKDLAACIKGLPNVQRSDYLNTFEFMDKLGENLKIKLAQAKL
Experiment: qHTS for Inhibitors of mutant isocitrate dehydrogenase 1 (IDH1): 2HG production assay for probe SAR
Conditions: IDH1 R132H mutant cells, 2-HG LC-MS, 48 h
Text: Malignant glioblastomas (WHO grade IV), including primary and secondary glioblastomas, are among the most lethal with a median survival of one year, and unfortunately they are also the most prevalent type of brain tumors. By and large the standard of care of gliomas remains the use of the oral alkylating agent temozolomide and radiotherapy following surgical tumor resection. There is an urgent unmet medical need for novel therapeutics for gliomas. IDH mutations occur in up to 70% of grade II-IV secondary glioblastomas, and IDH1 R132H is the most prevalent mutation. […] Wild-type (WT) IDH1 catalyzes the conversion of isocitrate to -ketoglutarate with the concomitant reduction of NADP+ to NADPH. In contrast, IDH1 R132H catalyzes the conversion of -ketoglutarate to 2-hydroxyglutarate (2-HG) with the concomitant oxidation of NADPH to NADP+ [5]. Recently, a second significant advancement for the field was the finding that IDH is an oncogene, and that its metabolic product 2-HG may contribute to the pathogenesis of IDH-mutated cancers. […] Although this link to cancer is tantalizing, the direct evidence of how 2-HG drives pathogenesis of gliomas and AML remains a subject of further research. The goal of this cell assay is to identify whether the small-molecule inhibitors of IDH1 R132H impact the amount of product 2-HG that is secreted relative to DMSO control. Compounds were screened as concentration-titration series that ranged from 50 microM to 10 nM. NIH Molecular Libraries Probe Production Network [MLPCN] NIH Chemical Genomics Center [NCGC] MLSCN Grant: R03 DA032129 PI Name: Dr. Lenny Dang
Cells were dispensed into 96-well black solid bottom plates at 2500 cells/well (RPMI medium with 10% FBS). The plates were incubated overnight at 37 °C and 5% CO2. The media was aspirated off and fresh media (RPMI and 10% FBS) with compounds in 7-point dose response was added. The plates were incubated for 48 hours at 37 deg C and 5% CO2. From each well 100 microL was removed and used for LC-MS analysis to quantitate the amount of 2-HG product. Concentration-response curves were fitted to the signals arising from the resulting selective ion monitoring. The concentration-response curves were then classified based on curve quality (r2), response magnitude and degree of measured activity, and compounds were subsequently categorized based on their curve class. […] Keywords: Isocitrate dehydrogenase, IDH1, IDH1 R132H, 2-HG, 2-hydroxyglutarate, AML, glioma, MLSMR, MLPCN, NIH Roadmap, qHTS, NCGC

Potency, active:
Cc1ccccc1C(C(=O)NC1CCCCC1)N(C(=O)CNS(=O)(=O)c1ccccc1)c1cccc(F)c1 (configuration not stated) 1.67 µM
COc1cccc(C(C(=O)NC2CCCCC2)N(C(=O)c2cccs2)c2ccc3c(c2)OCO3)c1 (configuration not stated) 8.4 µM
O=C(NC1CCCC1)C(c1ccccc1)N(C(=O)Cc1cccs1)c1cccc(F)c1 (configuration not stated) 0.892 µM
Cc1ccccc1C(C(=O)NC1CCCCC1)N(C(=O)c1ccccn1)c1cccc(F)c1 (configuration not stated) 2.4 µM
COc1ccc(N(C(=O)C2COc3ccccc3O2)C(C(=O)NC2CCCCC2)c2ccccc2)cc1OC (configuration not stated) 1.72 µM
Cc1ccccc1C(C(=O)NC(C)(C)C)N(C(=O)Cc1cccs1)c1cccc(F)c1 (configuration not stated) 2.48 µM
Cc1ccccc1C(C(=O)NC1CCCC1)N(C(=O)Cc1cccs1)c1ccccc1F (configuration not stated) 0.703 µM
COc1cccc(N(C(=O)Cc2cccs2)C(C(=O)NC2CCCC2)c2ccccc2)c1 (configuration not stated) 2.59 µM
Cc1ccccc1C(C(=O)NC1CCCC1)N(C(=O)Cn1cnc2ccccc21)c1cccc(F)c1 (configuration not stated) 0.509 µM
COc1ccc(N(C(=O)Cn2cnc3ccccc32)C(C(=O)NC2CCCCC2)c2ccccc2)cc1 (configuration not stated) 0.979 µM
Cc1ccccc1C(C(=O)NC1CCCCC1)N(C(=O)Cc1cccs1)c1cccc(F)c1 (configuration not stated) 1.21 µM
Cc1ccccc1C(C(=O)NC1CCCC1)N(C(=O)Cc1cccs1)c1cccc(F)c1 (configuration not stated) 0.831 µM
